Hits are enriched below; roughly 5.7% of the tested compounds scored in any of these assays.
L3MBTL1 block – inhibitors of human L3MBTL1. actives 0.66% (n = 230,000). Q9Y468. AlphaScreen L3MBTL1–H3K9me1 peptide binding. AID 485360. Potency, µM (doses to about 57.1 µM), for the others: at the top dose activity, negative = inhibition, actives largely listed as inhibitors; also: potency is read from the fitted curve at half-maximal effect; % is scaled to controls: 0 for no effect and ±100 for the full control effect; nearly all actives have a fitted effect of over 60% in size
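AlphaScreen proximity signal between nickel-chelate acceptor and streptavidin donor beads (final 10 ug/mL) reports binding of 50 nM L3MBTL1 to 75 nM biotin-H3 K9me1 peptide; complex incubated with compounds 30 min at room temperature; cefsulodin titration as control.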
BAZ2B block – BAZ2B (human) inhibition; actives 4.4% (n = 360,000); AlphaScreen BAZ2B-H3K14Ac peptide displacement; Potency, µM (top dose mostly 114 µM), for the others: top-dose activity change, negative = inhibition, actives largely listed as inhibitors; AID 504333; Q9UIF8; also: potency is read from the fitted curve at half-maximal effect; % is scaled to controls: 0 for no effect and ±100 for the full control effect; nearly all actives have a fitted effect of over 60% in size
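BAZ2B 50 nM plus b-H3(5-23)K14Ac 50 nM, PBS pH 7.4/0.01% Tween-20, 30 min RT; compound added (max 110 uM), 30 min RT; streptavidin donor/Ni-chelate acceptor beads 10 ug/mL final, 20 min dark; AlphaScreen read.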
KDM4E inh – inhibitors of human JMJD2E histone demethylase | B2RXH2 | AID 2147 | JMJD2E catalytic domain, FDH-coupled NADH fluorescence (FDH is formaldehyde dehydrogenase) | Potency, µM (titrated, usually from 57.1 µM), inactives show top-dose activity change, negative = inhibition, most hits filed as inhibitors | actives 1.6% (n = 230,000); active = well fitted inhibition curve with a large enough effect, not every such curve was filed as active; inconclusive = small, poorly fitted or top-dose-only effect, or another doubt; inactive = no such curve, though single readings can be large or run the other way;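 also: potency is read from the fitted curve at half-maximal effect; 0% = wells with enzyme and -100% = buffer wells without enzyme; nearly all actives have a fitted effect of over 50% in size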
PI5P4Ka inh – blocks human PI5P4K alpha kinase activity | P48426 | PI5P4Kalpha enzyme, ADP-Glo luminescence, 60 min; stronger effect = lower value | max response, % | actives 1.2% (n = 330,000) | AID 652105; active = max response of -50% or lower; inconclusive = between -30% and -50%; inactive = -30% or higher; also: value at the top dose of about 77 µM; % is scaled to controls: 0 for no effect and ±100 for the full control effect
Target sequence (P48426 whole entry, looked up): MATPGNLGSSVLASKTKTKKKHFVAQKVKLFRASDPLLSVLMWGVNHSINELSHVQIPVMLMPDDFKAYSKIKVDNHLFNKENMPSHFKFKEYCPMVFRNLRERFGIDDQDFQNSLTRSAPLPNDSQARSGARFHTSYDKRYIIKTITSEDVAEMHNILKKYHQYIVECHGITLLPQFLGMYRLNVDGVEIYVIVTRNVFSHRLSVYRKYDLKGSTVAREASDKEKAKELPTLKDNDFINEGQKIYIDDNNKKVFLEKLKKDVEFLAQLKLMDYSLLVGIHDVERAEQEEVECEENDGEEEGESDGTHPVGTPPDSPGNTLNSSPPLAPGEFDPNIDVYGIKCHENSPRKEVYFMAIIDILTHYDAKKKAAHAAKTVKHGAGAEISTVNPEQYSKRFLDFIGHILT
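ADP-Glo luminescence end-point after a 60 min room-temperature kinase reaction. PI5P4Kalpha and substrate in HEPES pH 7.4 buffer with EGTA, 0.1% CHAPS and 5% DMSO; ATP at 5 microM final.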
JMJD2A Tudor inh – JMJD2A Tudor domain (human) inhibition; AlphaScreen JMJD2A-Tudor / H3K4me3 peptide binding; Potency, µM (series often up to 114 µM), without a hit: at the top dose activity change, negative = inhibition, actives largely listed as inhibitors; actives 4.4% (n = 390,000); also: potency is read from the fitted curve at half-maximal effect; % is scaled to controls: 0 for no effect and ±100 for the full control effect; nearly all actives have a fitted effect of over 50% in size
HP1b chromo inh – HP1-beta chromodomain-methylated histone interaction inhibition. Potency, µM (doses to about 114 µM), inactives show at the top dose activity change, negative = inhibition, hits mostly inhibitors. actives 0.56% (n = 390,000). P83916. AlphaScreen HP1-beta / biotin-H3K9me3 peptide binding; also: potency is read from the fitted curve at half-maximal effect; nearly all actives have a fitted effect of over 70% in size
Target sequence (P83916 whole entry, looked up): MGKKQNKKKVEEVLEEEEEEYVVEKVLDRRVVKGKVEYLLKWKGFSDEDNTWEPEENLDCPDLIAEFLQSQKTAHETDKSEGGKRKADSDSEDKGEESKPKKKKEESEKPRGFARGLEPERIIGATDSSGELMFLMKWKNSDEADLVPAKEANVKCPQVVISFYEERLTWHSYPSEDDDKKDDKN
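AlphaScreen: HP1-beta (50 nM) preformed 30 min with biotin-H3(1-18)K9me3 peptide (50 nM) in PBS pH 7.4, 0.01% Tween-20. Compound added for 30 min at RT, then streptavidin donor/nickel chelate acceptor beads (10 ug/mL) for 30 min.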
* hit, by the source's call; ? = inconclusive; nt = no result shown; [ ] = remark or other dose. Unless noted, calls follow the shape of the dose curve; as a rule, active = well fitted inhibition curve with a large enough effect; inconclusive = small, poorly fitted or top-dose-only effect; inactive = no such curve, though single readings can be large or run the other way.

SMILES	L3MBTL1 block	BAZ2B block	KDM4E inh	PI5P4Ka inh	JMJD2A Tudor inh	HP1b chromo inh
COc1ccccc1N1C(=O)C=C(Sc2nc(C)cc(C)n2)C1=O	-5.5%	?	0.8%	-57.0*	7.94µM*	8.91µM*
O=C(C1CCN(CCCc2ccccc2)CC1)N1CCCCC1	nt	?	3.4%	-7.1	0.891µM*	?
COc1ccccc1CNC(=O)CSc1nc(-c2ccccc2)cn1N	nt	?	2.0%	nt	-24.2%	2.5%
CN=c1scc(-c2ccco2)n1/N=C/c1ccc(O)c(O)c1	nt	28.2µM*	25.1µM*	?	-27.1%[11.4 µM]	?
C=C(CN(C)C)C(=O)c1cc(OC)c(OC)cc1OC	nt	nt	nt	2.7	79.4µM*	?
Cc1cc(S(=O)(=O)NCc2ccccc2)ccc1OCC(=O)NCc1ccccn1	nt	-0.7%	nt	-0.8	-8.4%	44.7%
COc1cccc(C(C)(O)c2nc(-c3cnc4ccccc4c3)cs2)c1 (stereo unspecified)	nt	nt	nt	-2.4	nt	nt
CC1CN(c2nc3ccccc3nc2SCC(=O)Nc2ccc(F)cc2)CC(C)O1 (stereo unspecified)	14.7%	4.9%	nt	30.8	-0.7%	59.5%
COC(=O)c1c(NC(=O)CSc2ncn[nH]2)sc(C)c1C	-0.2%	0.8%	nt	0.2	-12.1%	14.8%
C=CCOc1ccc(CN(C)CC(O)COc2ccc(CCC(C)=O)cc2)cc1 (stereo unspecified)	nt	-26.0%	nt	-8.5	1µM*	?
CCOC(=O)c1[nH]cnc1C(=O)Nc1ccc(C)cc1	-2.2%	-32.3%	?	-9.6	-15.9%	37.0%
COc1cc(NC(=O)c2cccs2)c(C(=O)OCC(=O)NCc2ccco2)cc1OC	nt	-6.8%	?	-24.0	-22.1%	15.5%
CCN(CC)S(=O)(=O)c1ccc(Cl)c(C(=O)OC2CC(C)OC2=O)c1 (stereo unspecified)	nt	-15.7%	nt	4.0	3.3%	21.1%
NC1=NC(=O)/C(=C/c2ccc(-c3ccc(S(N)(=O)=O)cc3)o2)S1	-6.3%	-35.4%	nt	-12.3	?	105.7%
C/C(CC(=O)Nc1ccc(N(C)C)cc1)=N\NC(=O)c1ccccc1O	-22.0%	35.5µM*	nt	0.5	56.2µM*	-18.2%
CCN(CCO)c1ncnc2c1sc1nc(C(C)C)c3c(c12)CC(C)(C)OC3	36.4%	8.0%	?	3.6	-13.5%	5.5%
O=C(CCN1C(=O)/C(=C\c2ccccc2Cl)SC1=S)Nc1cccnc1	nt	?	nt	1.0	?	-20.3%
O=C(CN1CCN(c2ccccn2)CC1)Nc1ccc(F)c(F)c1	nt	11.4%	nt	1.5	-22.0%	67.3%
CC(=O)Nc1ccc(S(=O)(=O)NNC(=O)c2sc(=S)n(C)c2C)cc1	5.7%	-10.8%	2.4%	1.0	0.708µM*	13.5%
CCOC(=O)C1CCCN(c2nc3c(S(=O)(=O)c4ccc(Br)cc4)nnn3c3ccsc23)C1 (stereo unspecified)	nt	-9.2%	nt	nt	89.1µM*	35.4%
CCOc1ccc(OCCOc2ccc(/C=C/C(=O)O)cc2OCC)cc1	nt	-1.7%	nt	4.3	-7.0%	5.6%
C=C(CN(C)C)C(=O)c1ccc2c(c1)OCO2	nt	nt	nt	3.8	14.1µM*	?
COc1ccc2c3c(ccc2c1)C(=O)/C(=C/O)CC3	nt	nt	nt	?	7.94µM*	35.5µM*
O=C(CNCc1cccs1)Nc1ccc(OC(F)(F)F)cc1	nt	28.2µM*	nt	3.0	3.98µM*	28.2µM*
O=S(=O)(NCCc1ccc(Cl)cc1)c1ccc(N2CCCCS2(=O)=O)cc1	nt	-13.3%	nt	nt	-4.0%	31.8%
SMILES	L3MBTL1 block	BAZ2B block	KDM4E inh	PI5P4Ka inh	JMJD2A Tudor inh	HP1b chromo inh
O=C1C2=C(C(=O)c3ccccc31)C1O[C@](c3ccsc3)(Cc3ccccc31)O2	nt	10µM*	nt	nt	nt	nt
Cc1cc(C)n(-c2cc(O)c(-n3nc(C)cc3C)cc2O)n1	-5.7%	-16.4%	?	2.6	22.4µM*	?
Cc1c(C(=O)Nc2cccc(-c3nc4ccccc4s3)c2)oc2ccccc12	nt	-6.6%	nt	nt	4.3%	9.8%
S=C(NCCc1ccccc1)Nc1cnc2ccccc2c1	0.1%	-19.1%	25.1µM*	11.5	-19.7%	17.8%[57 µM]
N#CC1=C(N)N(c2ccccc2C#N)C2=C(C(=O)CCC2)C1c1ccsc1 (stereo unspecified)	11.7%[11.4 µM]	56.2µM*	-2.8%	-2.1	-32.6%	10.3%
CC1CN(Cc2c(O)ccc3c(=O)c(-c4ccccc4)coc23)CC(C)O1 (stereo unspecified)	3.6%	-9.3%	2.0%	-0.3	-4.1%	18.5%
CCCCN(C/C=C/c1ccccc1OC)Cc1ccccc1	-2.4%	?	nt	4.9	1.26µM*	?
Cc1ccc(S(=O)(=O)N/N=C/c2c(F)cccc2Cl)cc1	10.5%	-3.1%	6.6%	5.0	3.7%	34.2%
CC1(C)CC(NC(=O)c2cc(S(=O)(=O)N3CCOCC3)c(Cl)cc2Cl)CC(C)(C)N1	7.0%	50.1µM*	nt	-0.1	-0.7%	34.5%
CCOC(=O)Cc1csc(NC(=O)CSc2nc(-c3ccccc3)c(C#N)c(=O)[nH]2)n1	9.7%	-5.9%	?	-65.3*	-13.3%	26.1%
CCC(C(=O)O)N1C(=O)/C(=C/C(C)=C/c2ccccc2)SC1=S (stereo unspecified)	-26.7%	?	-10.4%	-1.6	?	?
COc1cccc(-c2nn3c(=O)cc(CN4CCN(S(=O)(=O)c5ccc(C)cc5)CC4)nc3s2)c1	nt	1.0%	nt	nt	-7.1%	26.3%[57 µM]
CCOc1ccc(NCC(=O)c2ccc(C)cc2)cc1	nt	35.5µM*	-13.8%	1.9	?	-15.5%
COc1cc(N/N=C/c2ccccc2O)ncn1	?	28.2µM*	25.1µM*	-23.4	44.7µM*	9.0%
Cc1cc(O)c(C(C)C)cc1N=Nc1ccccc1C(=O)O	-9.3%	?	-6.3%	-57.2*	?	?
O=C(NCC(c1cccnc1)N1CCOCC1)C(=O)Nc1cccc(Cl)c1 (stereo unspecified)	nt	-10.7%	nt	nt	-4.6%	31.8%
COC(=O)c1c(NC(=O)CN2CCC3(O)CCCCC3C2c2ccccc2OC)sc(C)c1C (stereo unspecified)	-5.7%	-31.8%	0.0%	-1.5	?	8.5%
O=C(O)CCc1ccc(-c2ccc(Cl)cc2)n1Cc1ccco1	nt	50.1µM*	?	nt	?	6.3%
COc1cccc(CNCCSc2nnnn2C)c1OCc1ccc(Cl)cc1	nt	-24.4%	nt	nt	-1.9%	21.6%
CNCc1ccc(OCc2ccccc2)c(OC)c1	2.8%	8.0%	2.5%	1.8	0.0%[57.1 µM]	61.5%
CCN(CC)c1ccc(NC(=O)c2cccc(OC)c2)c(C)c1	-0.1%	?	-0.1%	-5.3	?	-18.0%
CC12CCC(c3n[nH]c(=S)nc31)C2(C)C (stereo unspecified)	7.8%	-10.7%	-2.2%	-20.0	20µM*	-30.9%
